In the library only some 3.5% were active in any assay of this set; here they are far more common.
Tau FP inhib: inhibitors of human tau fibril formation | K18 P301L tau heparin fibrillization, Alexa594 FP, 6 h | Potency, µM (highest dose often 57.7 µM), inactives show top-dose activity, negative = inhibition, usual class: inhibitors | 0.39% of 280,000 active | AID 1468; note: nearly all actives have a fitted effect of over 55% in size
Target sequence (P10636 561-689 P618L limits assumed): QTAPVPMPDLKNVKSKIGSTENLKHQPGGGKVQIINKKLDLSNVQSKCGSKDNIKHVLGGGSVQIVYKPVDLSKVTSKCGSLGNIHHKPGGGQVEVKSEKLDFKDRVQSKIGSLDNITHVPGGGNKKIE
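Heparin (20 uM) drove fibril formation of recombinant tau K18 P301L, 15 uM unlabeled with 0.24 uM Alexa 594 label, for 6 hr at 37 C in 100 mM sodium acetate pH 7. Fluorescence polarization (555/632 nm) read 1 hr after 30 uM ThT.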
Tau fluor counter: counter-screen for tau fibril formation inhibitors; Potency, µM (top dose mostly 57.7 µM), inactives show at the highest dose activity change, negative = decrease; AID 1463; tau K18 P301L Alexa594 fluorescence, heparin fibrillization; 0.93% of 280,000 active; note: nearly all actives have a fitted effect of over 55% in size
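Human tau K18 P301L (15 uM unlabeled, 0.24 uM Alexa 594-labeled) in 100 mM sodium acetate pH 7 with 20 uM heparin, 6 hr at 37 C. ThT 30 uM added, 1 hr ambient; Alexa 594 FP and total fluorescence read at 555/632 nm.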
TRb SRC2 PPI: disrupts binding of human TR beta to SRC2. 0.065% of 280,000 active. P10828. Potency, µM (top dose mostly 106 µM), for inactives: at the top dose activity change, negative = inhibition, actives largely listed as inhibitors. TRbeta-SRC2 peptide binding, fluorescence polarization; receptor liganded with 1 µM T3;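 note: plate controls were bound peptide for no effect and peptide without receptor for full effect; nearly all actives have a fitted effect of over 50% in size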
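Human TRb LBD (0.6 uM) plus Texas Red-labeled SRC2 peptide (20 nM), 1uM T3, 5% DMSO, 5 hr at ambient temperature. Decreased polarization (555/632 nm) flags inhibition; data normalized to free and bound peptide controls.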
Tau fibril ThT: tau fibrillization inhibition (ThT binding); P10636; recombinant tau K18 P301L (four-repeat tau fragment), heparin-induced fibrillization, ThT fluorescence; Potency, µM (doses to about 57.4 µM), inactives show top-dose activity, negative = inhibition, actives largely listed as inhibitors; 2.1% of 270,000 active; AID 1460; note: nearly all actives have a fitted effect of over 55% in size
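Heparin-induced fibrillization of the P301L-mutant K18 repeat-domain fragment of human tau was followed by ThT binding in quantitative high-throughput format.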
JMJD2E inh: inhibitors of human JMJD2E histone demethylase | JMJD2E catalytic domain, FDH-coupled NADH fluorescence (FDH is formaldehyde dehydrogenase) | Potency, µM (titrated, usually from 57.1 µM), inactives show top-dose activity change, negative = inhibition, most hits filed as inhibitors | AID 2147 | 1.6% of 230,000 active | B2RXH2; active = well fitted inhibition curve with a large enough effect, not every such curve was filed as active; inconclusive = small, poorly fitted or top-dose-only effect, or another doubt; inactive = no such curve, though single readings can be large or run the other way;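 note: 0% = wells with enzyme and -100% = buffer wells without enzyme; nearly all actives have a fitted effect of over 50% in size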
Target sequence (B2RXH2 1-337 limits assumed): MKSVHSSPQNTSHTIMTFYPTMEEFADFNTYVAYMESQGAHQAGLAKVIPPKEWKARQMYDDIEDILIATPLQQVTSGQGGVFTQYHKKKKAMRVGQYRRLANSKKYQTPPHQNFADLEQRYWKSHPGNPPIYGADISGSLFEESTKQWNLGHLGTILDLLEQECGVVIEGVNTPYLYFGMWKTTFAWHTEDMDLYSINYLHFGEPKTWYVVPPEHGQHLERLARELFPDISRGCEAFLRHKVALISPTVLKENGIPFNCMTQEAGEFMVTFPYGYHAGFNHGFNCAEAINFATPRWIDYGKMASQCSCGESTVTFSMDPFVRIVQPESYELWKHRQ
TR SRC2 fluor cs: Texas Red fluorescence interference in TRb-SRC2 counter-screen. TRb/SRC2 Texas Red total fluorescence interference. Potency, µM (titrated, usually from 106 µM), inactives show at the top dose fluorescence change, negative = quenching. 0.29% of 280,000 active. AID 1479; active = well fitted curve in either direction with a large enough effect; inconclusive = small, poorly fitted or top-dose-only effect
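Human TRb ligand-binding domain at 0.6 uM with 20 nM Texas Red SRC2 peptide in Tris buffer containing 1 uM T3 and 5% DMSO, incubated with compound 5 h at ambient temperature. Total fluorescence (555/632 nm) calculated as parallel + 2 × perpendicular.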
* = called active by the depositor; [ ] = remark or other dose. Unless noted, calls come from the whole dose curve; as a rule, active = well fitted curve in the direction sought with a large enough effect; inconclusive = small, poorly fitted or top-dose-only effect, or another doubt; inactive = no such curve, though single readings can be large; an effect the other way counts as inactive or inconclusive. Unless noted, % is set by controls: 0 for no effect and ±100 for the full control effect; potency is the fitted concentration of half-maximal effect.

For O=C(O)C(=O)/C(=C\c1ccccc1)c1ccc2ccccc2n1 the results were Tau FP inhib -3%, Tau fluor counter -12%, TRb SRC2 PPI 3%, Tau fibril ThT inconclusive, JMJD2E inh inconclusive and TR SRC2 fluor cs -5%.
`CCc1ccc(N=c2c([N+](=O)[O-])nn(-c3ccc4c(c3)OCCO4)n2O)cc1` gave Tau FP inhib 11%, Tau fluor counter inconclusive, TRb SRC2 PPI 2%, Tau fibril ThT 11µM*, JMJD2E inh -24% and TR SRC2 fluor cs -5%.
`O=C(NCCc1csc(-c2ccc(F)cc2)n1)c1c(F)cccc1Cl` gave Tau FP inhib 6%, Tau fluor counter -13%, TRb SRC2 PPI -12%, Tau fibril ThT -15% and TR SRC2 fluor cs 0.0002µM*[quencher].
C=CCOCCN1C(=O)C2C3C=CC(C2C1=O)C1C2C(=O)N(CCOCC=C)C(=O)C2C31 (configuration not stated) was read as Tau FP inhib 4%, Tau fluor counter 2%, TRb SRC2 PPI -4%, Tau fibril ThT -3%, JMJD2E inh -1% and TR SRC2 fluor cs -1%.
CCOC(=O)C1=C(C)N(c2ccc(OC)cc2)C(=O)/C1=C\c1ccc(O)c(OCC)c1 was read as Tau FP inhib inconclusive, Tau fluor counter inconclusive, TRb SRC2 PPI 2%, Tau fibril ThT 25µM*, JMJD2E inh -25% and TR SRC2 fluor cs -3%.
For Cc1ccc(NC(=S)NC(=O)c2ccc(F)cc2)cc1S(=O)(=O)Nc1ccccc1Cl the results were Tau FP inhib -26%, Tau fluor counter -29%, TRb SRC2 PPI -10%, Tau fibril ThT -2%, JMJD2E inh -3% and TR SRC2 fluor cs 0%.
For CN(C)c1ccc(NC(=O)CSc2nc(N)c(C(=O)Nc3ccc(N(C)C)cc3)s2)cc1 the results were Tau FP inhib 13%, Tau fluor counter 13µM*[quencher], TRb SRC2 PPI -4%, Tau fibril ThT 2.5µM*, JMJD2E inh -4% and TR SRC2 fluor cs -2%.
For Cc1ccc(C(=O)C2CCN(C(=S)NCC3CCCO3)CC2)cc1 (configuration not stated) the results were Tau FP inhib 4%, Tau fluor counter -2%, TRb SRC2 PPI 2%[53 µM], Tau fibril ThT 0%, JMJD2E inh -1% and TR SRC2 fluor cs 0%[53 µM].
For Cc1ccc(N/N=C(\Cc2nc3ccccc3[nH]2)c2ccccc2)cc1 the results were Tau FP inhib -3%, Tau fluor counter -28%, TRb SRC2 PPI 6%, Tau fibril ThT inconclusive, JMJD2E inh inconclusive and TR SRC2 fluor cs inconclusive.
Screening O=c1cc(-c2cccc(O)c2)oc2c(O)c(O)ccc12 returned Tau FP inhib -5%, Tau fluor counter -26%, TRb SRC2 PPI -1%, Tau fibril ThT inconclusive, JMJD2E inh 7.9µM* and TR SRC2 fluor cs -9%.
Screening CC(=O)O[C@H]1CC(C)(C)C(=C=C/C(C)=C/C=C/C(C)=C/C=C/C=C(C)/C=C/C=C(\C)C(=O)C[C@@]23O[C@]2(C)C[C@@H](O)CC3(C)C)[C@](C)(O)C1 returned Tau FP inhib inconclusive, Tau fluor counter -10%, TRb SRC2 PPI -4%, Tau fibril ThT 25µM*, JMJD2E inh inconclusive and TR SRC2 fluor cs -1%.
`COc1ccc(Cn2c(SCC(=O)NCc3ccc(Cl)cc3)nc3ccsc3c2=O)cc1` gave Tau FP inhib 0%, Tau fluor counter -8%, TRb SRC2 PPI 11%, Tau fibril ThT 7% and TR SRC2 fluor cs 0%.
Screening CCCOc1ccc(N)cc1N returned Tau FP inhib 7.1µM*, Tau fluor counter 11µM*[quencher], TRb SRC2 PPI -24%, Tau fibril ThT 3.2µM*, JMJD2E inh inconclusive and TR SRC2 fluor cs -9%.
Screening Cc1ccc(-c2ccc(/C=C/C(=O)c3ccccc3)o2)cc1 returned Tau FP inhib -7%, Tau fluor counter -15%, TRb SRC2 PPI 6%, Tau fibril ThT 13µM*, JMJD2E inh inconclusive and TR SRC2 fluor cs -14%.
Screening Nc1nc2ccccc2nc1N returned Tau FP inhib 12%, Tau fluor counter -10%, TRb SRC2 PPI -21%, Tau fibril ThT inconclusive, JMJD2E inh 3.2µM* and TR SRC2 fluor cs 1%.
CC(=O)N1CCN(c2ccc([N+](=O)[O-])c(NCC3CCCO3)c2)CC1 (configuration not stated) was read as Tau FP inhib -1%, Tau fluor counter 0%, TRb SRC2 PPI -6%, Tau fibril ThT 14µM*, JMJD2E inh -1% and TR SRC2 fluor cs -2%.
COc1cc(-c2nc3cnccn3c2Nc2ccc(C(C)C)cc2)ccc1O was read as Tau FP inhib -3%, Tau fluor counter inconclusive, TRb SRC2 PPI -3%, Tau fibril ThT -8%, JMJD2E inh inconclusive and TR SRC2 fluor cs -1%.
`N#CC1=C(N)OC2=C(C(=O)CC(c3ccccc3)C2)C1c1ccc2c(c1)OCO2` (configuration not stated) gave Tau FP inhib -9%, Tau fluor counter inconclusive, TRb SRC2 PPI 4%, Tau fibril ThT -17%, JMJD2E inh -2% and TR SRC2 fluor cs -8%.
Screening CC(C)CNC(=S)NNC(=O)c1csc2c1CCCC2 returned Tau FP inhib -14%, Tau fluor counter -22%, TRb SRC2 PPI 5%, Tau fibril ThT -15%, JMJD2E inh 1% and TR SRC2 fluor cs -2%.
`Cc1cccc(/C=C2\CS/C(=C\c3cccc(C)c3)C2=O)c1` gave Tau FP inhib -3%, Tau fluor counter -19%, TRb SRC2 PPI -2%, Tau fibril ThT 3.5µM*, JMJD2E inh 2% and TR SRC2 fluor cs 1%.
Screening Cc1nc(NCCCn2ccnc2)c2ccccc2n1 returned Tau FP inhib 4%, Tau fluor counter 7%, TRb SRC2 PPI -6%, Tau fibril ThT -6%, JMJD2E inh -2% and TR SRC2 fluor cs -2%.
Screening N#C/C(=C\c1ccc(-c2ccc(C(=O)O)cc2)o1)c1nc2ccccc2[nH]1 returned Tau FP inhib -7%, Tau fluor counter inconclusive, TRb SRC2 PPI -6%, Tau fibril ThT inconclusive, JMJD2E inh 28µM* and TR SRC2 fluor cs inconclusive.
Screening CCCCc1cc(=O)oc2cc(C)c3c(C(C)(C)C)coc3c12 returned Tau FP inhib -6%, Tau fluor counter inconclusive, TRb SRC2 PPI -5%, Tau fibril ThT inconclusive and TR SRC2 fluor cs 100µM*[quencher].
`C[C@@](N)(C(=O)O)c1ccc(P(=O)(O)O)cc1` gave Tau FP inhib -5%, Tau fluor counter -6%, TRb SRC2 PPI -22%, Tau fibril ThT -7%, JMJD2E inh inconclusive and TR SRC2 fluor cs -1%.
For Cc1nc(NC(=O)c2ccc(Cl)cc2)sc1-c1csc(Nc2cccc(F)c2)n1 the results were Tau FP inhib inconclusive, Tau fluor counter 13µM*[quencher], TRb SRC2 PPI -2%, Tau fibril ThT 7.1µM*, JMJD2E inh inconclusive and TR SRC2 fluor cs 1%.
